Screening data deposited in PubChem by Broad Institute.
Hits are enriched below; roughly 6.8% of the tested compounds scored in any of these assays.
C diff HTS: C. difficile growth inhibitors, primary screen, HTS. growth activity, negative = inhibition, % at 16 µg/mL (by protocol). AID 1259249, 2017. Clostridium difficile clinical isolate growth, OD600, 24 h; hits give low values. actives 0.25% (n = 86,000);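 active = mean growth activity at or below -80% and every replicate also at or below -80%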
Tcruzi prolif: T. cruzi intracellular proliferation inhibitors, primary screen, cell-based, beta-gal Tulahuen parasites, NIH3T3 host, luminescence; T. cruzi beta-gal in NIH3T3, GalScreen luminescence, 90 h; actives 5.9% (n = 77,000); AID 624255, 2012; inhibition, % at 8.34 µM;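 active = mean inhibition above about 93%, with at least 55% of replicates each passing it, limit read from the data, passing the limit was not always enough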
Pf Dd2 growth: P. falciparum Dd2 growth inhibitors, primary screen, SYBR Green fluorescence, single dose replicates; activity change, % at 10 µM; 72 h; hits give low values; actives 2.3% (n = 94,000); in the data active = activity change below about -80%
Hits are given with their value.

How did C[C@@H]1CN([C@H](C)CO)C(=O)c2c(c3ccccc3n2C)-c2ccccc2CO[C@@H]1CN(C)S(=O)(=O)c1ccccc1F do in these assays?
C diff HTS: inactive; Tcruzi prolif: inactive; Pf Dd2 growth: inactive

What do the screens show for `CCCN(C)C[C@H]1OCCCC[C@H](C)Oc2ccc(NC(=O)Nc3ccc(C(F)(F)F)cc3)cc2C(=O)N([C@@H](C)CO)C[C@H]1C`?
C diff HTS: inactive; Tcruzi prolif: inactive; Pf Dd2 growth: inactive

How did C[C@@H]1CN([C@@H](C)CO)C(=O)c2c(c3ccccc3n2C)-c2ccccc2CO[C@@H]1CN(C)C(=O)c1cc(Cl)cc(Cl)c1 do in these assays?
C diff HTS: inactive; Pf Dd2 growth: -87

What do the screens show for `COc1ccc(CN(C)C[C@@H]2OCCCC[C@@H](C)Oc3ccc(NC(=O)C4CCCCC4)cc3C(=O)N([C@@H](C)CO)C[C@H]2C)cc1`?
Tcruzi prolif: inactive; Pf Dd2 growth: inactive

How did C[C@H]1CCCCO[C@H](CN(C)C(=O)NC2CCCCC2)[C@@H](C)CN([C@@H](C)CO)C(=O)c2cc(NC(=O)Nc3ccccc3)ccc2O1 do in these assays?
C diff HTS: inactive; Tcruzi prolif: inactive; Pf Dd2 growth: inactive

How did C[C@H](CO)N1C[C@H](C)[C@H](CN(C)C(=O)Nc2ccc3c(c2)OCO3)Oc2c(NS(=O)(=O)c3cccs3)cccc2C1=O do in these assays?
Tcruzi prolif: inactive; Pf Dd2 growth: inactive

How did CC(C)CC#Cc1ccc2c(c1)O[C@H](CN(C)C(=O)Nc1ccccc1F)[C@H](C)CN([C@@H](C)CO)S2(=O)=O do in these assays?
C diff HTS: inactive; Tcruzi prolif: inactive; Pf Dd2 growth: inactive

How did C[C@@H]1CN([C@H](C)CO)C(=O)Cc2cc(NS(C)(=O)=O)ccc2O[C@H]1CN(C)C(=O)Nc1ccc(C(F)(F)F)cc1 do in these assays?
C diff HTS: inactive; Tcruzi prolif: inactive; Pf Dd2 growth: inactive

What do the screens show for `CCCNC(=O)N1C[C@H](O)COC[C@@H]2O[C@H](CC(=O)NCc3ccc(Cl)c(Cl)c3)CC[C@H]21`?
C diff HTS: inactive; Tcruzi prolif: inactive; Pf Dd2 growth: inactive

What do the screens show for `COCC#Cc1ccc2c(c1)O[C@H](CN(C)Cc1ccccc1F)[C@@H](C)CN([C@H](C)CO)S2(=O)=O`?
C diff HTS: inactive; Tcruzi prolif: inactive; Pf Dd2 growth: inactive

How did C[C@@H]1CN([C@@H](C)CO)C(=O)c2cc(NC(=O)C3CC3)ccc2O[C@H]1CN(C)CC1CCCCC1 do in these assays?
Tcruzi prolif: inactive; Pf Dd2 growth: -88.8

Results for CC(C)NC(=O)N1CC[C@@H]2[C@@H](CO)N(C)c3ccc(Br)cc3[C@@H]21 ?
C diff HTS: inactive; Tcruzi prolif: inactive; Pf Dd2 growth: inactive

How did Cc1cc(C(=O)Nc2cccc3c2O[C@H](CN(C)Cc2ccc(C(=O)Nc4ccccc4N)cc2)[C@@H](C)CN([C@H](C)CO)C3=O)n(C)n1 do in these assays?
C diff HTS: inactive; Tcruzi prolif: inactive; Pf Dd2 growth: -88.3

How did C[C@@H]1CCCCO[C@@H](CN(C)S(C)(=O)=O)[C@@H](C)CN([C@H](C)CO)C(=O)c2cc(NC(=O)Nc3ccc(F)cc3)ccc2O1 do in these assays?
C diff HTS: inactive; Tcruzi prolif: inactive; Pf Dd2 growth: inactive

What do the screens show for `COC(=O)[C@@H]1[C@@H](CO)[C@@H]2Cn3c(ccc(-c4cccc(OC)c4)c3=O)[C@@H]2N1Cc1nccs1`?
C diff HTS: inactive; Tcruzi prolif: inactive

How did Cc1ccc(S(=O)(=O)N(C)C[C@H]2OCCCC[C@H](C)Oc3ccc(NC(=O)Nc4ccc(F)cc4)cc3C(=O)N([C@@H](C)CO)C[C@H]2C)cc1 do in these assays?
Tcruzi prolif: inactive; Pf Dd2 growth: -82.1

Results for COCC(=O)N1CCCCN2[C@H](C1)[C@@H](c1ccc(-c3cccc(C)c3)cc1)[C@@H]2CO ?
C diff HTS: inactive; Tcruzi prolif: inactive; Pf Dd2 growth: inactive

How did C=CC1C2C(C)=CC(C3C(=O)N(C)C(=O)C32)N1Cc1ccc(OC)cc1 (centres undefined) do in these assays?
C diff HTS: inactive

What do the screens show for `O=C(C[C@@H]1C[C@H]2c3cc(NC(=O)Nc4ccc(C(F)(F)F)cc4)ccc3O[C@H]2[C@H](CO)O1)NCC1CC1`?
C diff HTS: inactive; Pf Dd2 growth: inactive

How did C[C@@H]1CN([C@@H](C)CO)C(=O)c2c(c3ccccc3n2C)-c2ccccc2CO[C@H]1CN(C)C(=O)Nc1cccc(Cl)c1Cl do in these assays?
C diff HTS: inactive; Pf Dd2 growth: -94

How did C[C@@H]1CCCCO[C@H](CN(C)CC2CCCCC2)[C@H](C)CN([C@H](C)CO)C(=O)c2cc(NC(=O)Nc3cccc4ccccc34)ccc2O1 do in these assays?
C diff HTS: inactive; Tcruzi prolif: inactive; Pf Dd2 growth: -88

How did C[C@@H]1CN([C@@H](C)CO)C(=O)c2c(c3ccccc3n2C)-c2ccccc2CO[C@@H]1CN(C)Cc1ccccc1C(F)(F)F do in these assays?
C diff HTS: inactive; Pf Dd2 growth: -86.9

Results for COc1cccc(S(=O)(=O)N2CCCCN3[C@H](CO)[C@H](c4ccc(C#CC5CC5)cc4)[C@@H]3C2)c1 ?
C diff HTS: inactive; Tcruzi prolif: inactive; Pf Dd2 growth: inactive

What do the screens show for `CCCC#Cc1ccc2c(c1)O[C@@H](CN(C)C(=O)CC1CC1)[C@@H](C)CN([C@@H](C)CO)S2(=O)=O`?
C diff HTS: inactive; Tcruzi prolif: inactive; Pf Dd2 growth: inactive

What do the screens show for `CO[C@H]1CN(C)C(=O)c2cc(NC(=O)Nc3ccc(Cl)c(Cl)c3)ccc2OC[C@H](C)NC[C@@H]1C`?
C diff HTS: -97; Tcruzi prolif: inactive; Pf Dd2 growth: inactive

How did C[C@@H]1CCCCO[C@@H](CN(C)C(=O)Nc2cccc3ccccc23)[C@@H](C)CN([C@@H](C)CO)C(=O)c2cc(NC(=O)Nc3cccc4ccccc34)ccc2O1 do in these assays?
Tcruzi prolif: inactive; Pf Dd2 growth: -83

What do the screens show for `COc1ccc2c3c([nH]c2c1)[C@H](CO)N(C(C)=O)CC31CCN(C(=O)Nc2ccccc2F)CC1`?
C diff HTS: inactive; Pf Dd2 growth: -88.8

What do the screens show for `O=C(CC1CC1)Nc1ccc2c(c1)[C@H]1C[C@H](CC(=O)N3CCCCC3)O[C@@H](CO)[C@H]1O2`?
C diff HTS: inactive; Tcruzi prolif: inactive; Pf Dd2 growth: inactive

Results for N#C[C@H]1[C@@H](c2ccc(C#CC3CCCCC3)cc2)[C@@H](CO)N1S(=O)(=O)c1ccccc1 ?
C diff HTS: inactive; Tcruzi prolif: inactive; Pf Dd2 growth: inconclusive

Results for Cc1ccc(S(=O)(=O)N(C)C[C@@H]2Oc3ccc(NS(=O)(=O)c4c(C)noc4C)cc3CC(=O)N([C@@H](C)CO)C[C@@H]2C)cc1 ?
C diff HTS: inactive; Tcruzi prolif: inactive; Pf Dd2 growth: inactive

What do the screens show for `COc1ccc(NC(=O)Nc2ccc3c(c2)C(=O)N([C@@H](C)CO)C[C@H](C)[C@@H](CN(C)C(=O)Cc2ccccc2)OCCCC[C@@H](C)O3)cc1`?
C diff HTS: inactive; Tcruzi prolif: inactive; Pf Dd2 growth: -85.8

How did O=C(C[C@@H]1CC[C@@H]2[C@H](COC[C@H](O)CN2C(=O)Nc2ccc(Cl)c(Cl)c2)O1)NCc1ccc(F)cc1 do in these assays?
C diff HTS: -96; Tcruzi prolif: inactive; Pf Dd2 growth: inactive
